High-throughput results: PubChem, several laboratories
Compounds with a hit are over-represented: about 3.8% of the library has one in this group of screens.
tim23-1 inh: growth inhibitors of tim23-1 mutant yeast, primary screen, luminescence, uHTS. inhibition, % at 20 µM. 330,000 tested, 1.3% active. S. cerevisiae tim23-1 growth, BacTiter-Glo luminescence, 24 h. AID 463212, 2010;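 active = growth inhibition of the mutant yeast at or above 50%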;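 also: temperature-sensitive mutant grown at 25 °C; plate controls were DMSO-treated mutant yeast for no effect and medium wells lacking yeast for full effect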
NALP3 yeast inh: NALP3 inflammasome inhibitors in reconstituted yeast, primary screen, luminescence, uHTS; Yeast reconstituted NLRP3/ASC/caspase-1, beta-gal luminescence, 24 h; inhibition, % at 10 µM; 330,000 tested, 0.39% active; AID 2825, 2010;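 active = inhibition of 50% or more; inactive = inhibition below 50%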;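 also: plate controls were induced DMSO wells for no effect and uninduced yeast grown without galactose for full effect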
tim10-1 inh: growth inhibitors of tim10-1 mutant yeast, primary screen, luminescence, uHTS; S. cerevisiae tim10-1 ts strain growth, BacTiter-Glo, 24 h; 330,000 tested, 2.2% active; inhibition, % at 20 µM;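 active = inhibition of at least 40%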;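 also: mutant grown at 25 °C; 0% = DMSO wells with yeast and 100% = wells holding no yeast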
TIM10 inh: growth inhibitors of isogenic TIM10 control yeast, primary screen, counter-screen for tim10-1 yeast inhibitor project, luminescence, uHTS. S. cerevisiae TIM10 strain growth, BacTiter-Glo luminescence, 24 h. inhibition, % at 10 µM. 330,000 tested, 1.4% active;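 active = inhibition of 40% or more at the single tested concentration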;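 also: wild-type TIM10 isogenic control strain grown at permissive 25 °C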
Yeast superoxide: reduction of superoxide in aged yeast, primary screen, HTS. S. cerevisiae aged cells, superoxide DHE fluorescence; hits give low values. superoxide response (% of plate mean), % at 10 µM. 330,000 tested, 0.18% active;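 active = superoxide response under a set limit, about three screen SD below normal, cut at about 65% in these data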;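 also: yeast aged for seven days with compound at 30 °C before DHE staining; 100% = average MFI of all compound-treated wells on the plate with controls excluded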
tim23-1 conf: tim23-1 mutant yeast growth inhibitors, confirmation, luminescence, single concentration. shares compounds with tim23-1 inh. S. cerevisiae tim23-1 growth, BacTiter-Glo luminescence, 24 h. inhibition, % at 20 µM. 4,400 tested, 83% active. AID 463218, 2010;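 active = inhibition above about 39% in either of two replicate wells at 20 µM, limit read from the data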;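 also: temperature-sensitive tim23-1 mutant grown at 25 °C; 0% = DMSO wells with yeast and 100% = medium wells without yeast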
The depositor's hits bear a star; . = no result given.

SMILES	tim23-1 inh	NALP3 yeast inh	tim10-1 inh	TIM10 inh	Yeast superoxide	tim23-1 conf
CCCCNC(=S)N/N=C/c1cccc(OCC)c1O	-0.8	2.0	-4.0	-18.2	92.0	.
CCc1ccccc1Oc1coc2cc(O)ccc2c1=O	40.9	13.0	26.4	24.7	108.2	.
CCCc1c(C(=O)N/N=C/c2cccnc2)nnn1-c1nonc1N	-21.4	22.9	4.5	5.9	91.5	.
CN(C)c1ccc(/C=N/NC(=O)c2cc(-c3ccc4c(c3)OCO4)n[nH]2)cc1	-8.9	3.1	-0.2	-3.4	106.8	.
O=C(CN1CCN(c2ccccn2)CC1)Nc1ccc(Oc2ccccc2)cc1	34.4	27.9	30.8	8.5	81.2	.
COc1cccc(/C=C2\SC(=S)N(CCC(=O)N3CCCCC3CCO)C2=O)c1 (stereo unspecified)	35.5	14.7	31.7	9.7	116.3	.
O=C(Nc1ccccc1-c1nnn(CC(=O)N2CCCc3ccccc32)n1)c1ccc(Cl)cc1	56.2*	5.0	23.6	26.6	101.6	26.1
CCn1c(O)c(C=NC2CCCC(C)C2C)sc1=S (stereo unspecified)	50.7*	27.1	35.5	23.4	87.8	53.4*
O=C(Nc1cccc([N+](=O)[O-])c1)c1cccc(C(=O)Nc2cccc([N+](=O)[O-])c2)c1	-10.3	5.1	-31.5	20.6	103.8	.
CCOc1ccc(C(=O)N2CCSC2=S)cc1	51.5*	6.3	33.6	19.0	90.5	41.0*
Cc1cc(C)n(C(=O)c2cc([N+](=O)[O-])cc([N+](=O)[O-])c2)n1	17.5	-21.6	4.0	8.4	115.4	.
O=C1C=C(c2ccc3c(c2)OCCO3)C[C@@H](c2ccc(F)cc2)C1	51.0*	0.9	22.4	16.8	89.1	47.5*
CC(C)CC(=O)Nc1ccccc1N1CCN(C(=O)c2ccccc2)CC1	76.3*	10.5	13.4	4.0	93.6	7.2
Cc1nn(CCCC(=O)NC(C)c2ccccc2)c(=O)c2nn(-c3ccccc3)c(C)c12 (stereo unspecified)	-23.7	-2.3	6.6	2.9	85.7	.
CNn1cnc2ccsc2c1=O	2.6	3.8	4.3	3.0	106.8	.
N#CCN=C(c1ccccc1)c1ccccc1	-9.8	-6.7	-8.7	-1.5	101.7	.
Nc1ncnc2c1ncn2[C@@H]1O[C@H](CO)C[C@@H]1O	55.9*	44.0	36.8	-1.5	114.9	58.7*
CCOC(=O)C1CCN(S(=O)(=O)c2c(Cl)ccc3nonc23)CC1	65.1*	20.3	25.3	20.9	113.5	60.3*
O=C(Nc1ccc(C(F)(F)F)cc1)N1CCN(c2ccnc3cc(Cl)ccc23)CC1	51.2*	19.1	15.8	24.1	104.8	46.4*
COc1ccc(NC(=O)CSc2ccc3ccccc3c2)cc1S(=O)(=O)N1CCCCC1	19.2	11.8	17.1	-7.2	86.8	.
CCCN1C/C(=C/c2ccc3c(c2)OCO3)C(=O)/C(=C/c2ccc3c(c2)OCO3)C1	44.5	18.2	36.3	34.5	113.6	.
CCCc1cc(=O)oc2cc(C)c(CN3CCCC3)c(O)c12	58.7*	15.3	15.6	32.6	103.7	58.0*
Cc1c(C(=O)N2CCOCC2)sc2nc(-c3ccccc3)cn12	7.5	5.8	6.3	-10.6	99.6	.
CC(=O)O[C@]1(C(C)=O)CC[C@H]2[C@@H]3C=C(Cl)C4=CC(=O)[C@@H]5C[C@@H]5[C@]4(C)[C@H]3CC[C@@]21C	32.9	2.1	9.8	6.3	128.5	.
N#C/C(=C\c1cccnc1)c1ccc([N+](=O)[O-])cc1	55.2*	37.3	33.9	28.0	101.7	36.1
SMILES	tim23-1 inh	NALP3 yeast inh	tim10-1 inh	TIM10 inh	Yeast superoxide	tim23-1 conf
CC[C@]12c3[nH]c4cc(CCC(=O)N(C)C)ccc4c3CCN1C(=O)[C@@H](CC(=O)NCc1cccc(C(F)(F)F)c1)C[C@@H]2C(=O)N1CCN(C(=O)C2CC2)CC1	32.5	.	11.3	-4.6	111.7	.
CCOC(=O)C1=CN(Cc2cccc(F)c2)S(=O)(=O)N(C)C1c1cccc(OC)c1 (stereo unspecified)	52.2*	.	21.9	5.7	99.4	31.9
Cc1cccc(NC(=O)CSc2c3c(nc4ccccc24)CCC3)n1	16.0	11.8	24.3	13.7	88.0	.
COCCNc1c([N+](=O)[O-])c(=O)n(-c2ccccc2)c2ccccc12	-0.2	30.4	12.9	5.0	87.0	.
O=C(CNC(=O)c1ccccc1F)NCCc1ccc(Cl)cc1Cl	17.6	11.7	-3.0	6.8	103.8	.
CN(C)c1nc(N)c([N+](=O)[O-])c(N2CCCCCC2)n1	54.3*	20.6	33.1	8.5	88.6	39.0*
Cc1ccc(C(C)NC(=S)NC2CCCCC2)cc1C (stereo unspecified)	55.2*	31.2	33.4	32.0	97.7	22.4
COc1ccc(C(=O)COC(=O)c2cncc(Br)c2)cc1	64.9*	8.4	-14.8	14.8	92.2	75.1*
CCOC(=O)c1ccc(NC(=O)CSc2nc(=O)n3cccc(C)c3n2)cc1	52.1*	-8.3	21.9	-5.5	105.7	49.8*
O=C1C=C(c2ccc3c(c2)OCO3)C[C@@H](c2ccc(F)cc2)C1	20.9	-17.8	14.5	6.5	107.0	.
CCOC(=O)c1cnc(-n2nc(C)cc2C)nc1NC1CCCCC1	53.8*	28.0	-32.7	-5.6	128.0	43.0*
COc1cc(/C=N/NC(=O)C(N)=O)ccc1OCC(=O)N1C(C)CCCC1C (stereo unspecified)	2.1	6.5	14.2	17.9	107.7	.
C/C(=N\NC(=O)c1cccc(Br)c1)c1cccc(NC(=O)c2ccc(C)o2)c1	14.8	18.3	26.8	28.1	81.8	.
Cc1nonc1NC(=O)CSc1nnnn1-c1ccccc1	11.8	17.9	7.1	4.6	107.2	.
CC(C)NC(=O)CC1(C(=O)NCc2ccc(Cl)cc2)CCCC1	6.4	-1.7	8.8	-5.4	102.0	.
Cc1cccc(-n2cc(-c3ccccc3)c3c(=O)[nH]cnc32)c1	54.1*	-42.6	29.0	39.8	110.2	47.5*
CCOc1ccc(-c2nc(N)ncc2-c2ccc(Cl)cc2)c(O)c1	54.2*	13.4	23.2	9.9	129.7	-21.0
COc1ccc(N(CC(=O)Nc2ccccc2C(F)(F)F)C2=NC3CS(=O)(=O)CC3S2)cc1 (stereo unspecified)	19.0	8.3	37.8	5.1	105.0	.
CC(C)NC(=O)c1c(CSc2ccccc2)noc1C(=O)NCc1ccccc1	26.0	11.0	18.3	11.1	92.3	.
Cc1ccc(S(=O)(=O)N2C[C@@H]3[C@H]4CC[C@H](C4)[C@@H]3[C@@H](C)[C@H]2c2ccn(Cc3ccccc3)c2)cc1	37.0	.	21.4	-0.3	105.3	.
O=C(COC(=O)C1CCN(c2ccc(C(F)(F)F)cn2)CC1)Nc1ccc(Cl)cn1	28.1	19.3	14.5	26.4	109.4	.
CCN(CC)c1ccc(C(=O)N/N=C/c2ccccc2OC(F)F)cc1	55.9*	27.0	26.8	22.2	90.8	66.1*
COc1ccc(N=N/C(=C\O)C(=O)c2ccco2)cc1	50.0*	17.9	34.6	38.9	94.2	58.2*
COc1cccc(CN2C(=O)C(C)N(C(=O)c3c(F)cccc3F)c3ccccc32)c1 (stereo unspecified)	24.7	-0.1	32.9	1.2	94.1	.
